# Tests used:
# Experiment in all cases: DAPPL (digital affinity profiling via proximity ligation, sequencing); 10 mM Tris-HCl pH 7.5, 50 mM NaCl, 1 mM DTT, 4% glycerol, room temperature, 30 min; GST-TFs on glutathione beads, 16-mer random dsDNA library, 0.1% formaldehyde crosslink after washing; high values mean tight binding
# FEV = molecular target: T1, FEV (Homo sapiens, UniProt Q99581 1-238); conditions: protein: recombinant; tags: N-terminal GST; dsDNA, one strand shown
# T1 sequence: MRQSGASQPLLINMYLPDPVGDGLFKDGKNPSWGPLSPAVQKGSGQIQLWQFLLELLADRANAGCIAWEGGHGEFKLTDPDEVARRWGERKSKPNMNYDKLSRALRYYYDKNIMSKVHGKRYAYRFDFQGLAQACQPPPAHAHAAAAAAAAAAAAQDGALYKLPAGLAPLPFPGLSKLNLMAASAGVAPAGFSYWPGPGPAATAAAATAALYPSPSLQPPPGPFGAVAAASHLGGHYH
# Outline: (§1)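 Binding signal is each hexamer's read frequency for a factor divided by its frequency in the tag-only sample. The factors were GST-fused human transcription factors from yeast, captured on glutathione beads, DNA-barcoded and pooled with that sample. Pools were incubated with 200 nmole of a random double-stranded 16-mer DNA library in Tris/NaCl/DTT/glycerol buffer at room temperature for 30 min, then washed, crosslinked with 0.1% formaldehyde, proximity-ligated with BsaI/T4 ligase (1 h, 37 °C), PCR-amplified and sequenced on an Illumina NextSeq500.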
# ETV5 = ETV5 (Homo sapiens, UniProt P41161 1-510); conditions: protein: recombinant; tags: N-terminal GST; dsDNA, one strand shown
# Outline: as §1
# HSF1 = HSF1 (Homo sapiens, UniProt Q00613 1-529); conditions: protein: recombinant; tags: N-terminal GST; chain copies: 3; dsDNA, one strand shown
# Outline: as §1
# SPIC = molecular target: T2, SPIC (Homo sapiens, UniProt Q8N5J4 1-248); conditions: protein: recombinant; tags: N-terminal GST; dsDNA, one strand shown
# T2 sequence: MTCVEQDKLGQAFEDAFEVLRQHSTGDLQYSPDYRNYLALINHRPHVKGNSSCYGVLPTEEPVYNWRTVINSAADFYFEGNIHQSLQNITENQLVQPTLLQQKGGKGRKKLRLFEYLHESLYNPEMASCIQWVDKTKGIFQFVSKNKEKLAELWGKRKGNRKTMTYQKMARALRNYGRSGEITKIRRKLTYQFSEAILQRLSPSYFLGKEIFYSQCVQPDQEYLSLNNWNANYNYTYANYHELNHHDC
# Outline: as §1
# ELF4 = ELF4 (Homo sapiens, UniProt Q99607 1-663); conditions: protein: recombinant; tags: N-terminal GST; dsDNA, one strand shown
# Outline: as §1
# ELK4 = molecular target: T3, ELK4 (Homo sapiens, UniProt P28324-2 1-405); conditions: protein: recombinant; tags: N-terminal GST; dsDNA, one strand shown
# T3 sequence: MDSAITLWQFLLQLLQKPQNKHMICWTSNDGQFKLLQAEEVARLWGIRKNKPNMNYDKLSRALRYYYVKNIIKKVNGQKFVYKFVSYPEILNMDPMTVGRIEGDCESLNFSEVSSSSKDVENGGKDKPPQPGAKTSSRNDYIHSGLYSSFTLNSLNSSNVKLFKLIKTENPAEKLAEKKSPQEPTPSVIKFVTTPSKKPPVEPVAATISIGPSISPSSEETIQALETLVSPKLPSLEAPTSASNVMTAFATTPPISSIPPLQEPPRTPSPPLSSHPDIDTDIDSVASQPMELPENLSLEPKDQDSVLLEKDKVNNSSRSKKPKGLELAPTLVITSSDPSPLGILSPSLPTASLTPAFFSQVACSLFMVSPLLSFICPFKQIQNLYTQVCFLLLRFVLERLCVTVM
# Outline: as §1
# ETV2 = molecular target: T4, ETV2 (Homo sapiens, UniProt O00321 1-342); conditions: protein: recombinant; tags: N-terminal GST; dsDNA, one strand shown
# T4 sequence: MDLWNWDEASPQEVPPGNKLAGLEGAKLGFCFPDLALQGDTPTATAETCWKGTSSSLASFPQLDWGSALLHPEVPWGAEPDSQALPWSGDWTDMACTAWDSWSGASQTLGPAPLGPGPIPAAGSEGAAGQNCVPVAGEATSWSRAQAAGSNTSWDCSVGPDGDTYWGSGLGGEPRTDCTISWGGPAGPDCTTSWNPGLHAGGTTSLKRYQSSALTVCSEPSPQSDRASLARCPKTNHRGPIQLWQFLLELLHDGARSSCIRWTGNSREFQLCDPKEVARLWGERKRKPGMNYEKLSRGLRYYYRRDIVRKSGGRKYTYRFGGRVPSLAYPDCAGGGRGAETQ
# Outline: as §1
# ELF3 = molecular target: T5, ELF3 (Homo sapiens, UniProt P78545 1-371); conditions: protein: recombinant; tags: N-terminal GST; dsDNA, one strand shown
# T5 sequence: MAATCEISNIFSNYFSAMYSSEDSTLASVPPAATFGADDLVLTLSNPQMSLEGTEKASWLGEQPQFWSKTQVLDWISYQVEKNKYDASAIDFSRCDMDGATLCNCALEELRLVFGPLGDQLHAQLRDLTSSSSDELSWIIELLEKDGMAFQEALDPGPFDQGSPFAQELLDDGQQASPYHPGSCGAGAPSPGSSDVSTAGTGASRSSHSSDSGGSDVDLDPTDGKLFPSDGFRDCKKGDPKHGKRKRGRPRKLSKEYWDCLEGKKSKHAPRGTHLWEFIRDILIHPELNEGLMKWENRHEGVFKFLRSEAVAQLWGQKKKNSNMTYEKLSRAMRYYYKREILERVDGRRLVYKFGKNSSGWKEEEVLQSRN
# Outline: as §1
# CRX = CRX (Homo sapiens, UniProt O43186 1-299); conditions: protein: recombinant; tags: N-terminal GST; dsDNA, one strand shown
# Outline: as §1
# ETV1 = ETV1 (Homo sapiens, UniProt P50549 1-477); conditions: protein: recombinant; tags: N-terminal GST; dsDNA, one strand shown
# Outline: as §1
# ERF = molecular target: T6, ERF (Homo sapiens, UniProt P50548 1-548); conditions: protein: recombinant; tags: N-terminal GST; dsDNA, one strand shown
# T6 sequence: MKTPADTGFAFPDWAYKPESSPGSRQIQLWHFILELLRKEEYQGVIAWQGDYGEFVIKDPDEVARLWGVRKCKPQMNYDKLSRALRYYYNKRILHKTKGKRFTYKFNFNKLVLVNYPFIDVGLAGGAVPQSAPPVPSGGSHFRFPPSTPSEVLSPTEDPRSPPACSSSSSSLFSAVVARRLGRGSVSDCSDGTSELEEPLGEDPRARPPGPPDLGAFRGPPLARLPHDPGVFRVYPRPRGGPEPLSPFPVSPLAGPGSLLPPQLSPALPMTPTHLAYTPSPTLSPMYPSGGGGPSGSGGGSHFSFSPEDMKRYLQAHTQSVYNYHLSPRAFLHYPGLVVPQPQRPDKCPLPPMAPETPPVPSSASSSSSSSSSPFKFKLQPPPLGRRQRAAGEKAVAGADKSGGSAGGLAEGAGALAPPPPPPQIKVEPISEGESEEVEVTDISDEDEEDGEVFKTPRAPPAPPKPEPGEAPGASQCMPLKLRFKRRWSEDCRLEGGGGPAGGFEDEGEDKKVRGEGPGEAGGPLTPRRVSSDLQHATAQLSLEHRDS
# Outline: as §1
# ETV3L = molecular target: T7, ETV3L (Homo sapiens, UniProt Q6ZN32 1-361); conditions: protein: recombinant; tags: N-terminal GST; dsDNA, one strand shown
# T7 sequence: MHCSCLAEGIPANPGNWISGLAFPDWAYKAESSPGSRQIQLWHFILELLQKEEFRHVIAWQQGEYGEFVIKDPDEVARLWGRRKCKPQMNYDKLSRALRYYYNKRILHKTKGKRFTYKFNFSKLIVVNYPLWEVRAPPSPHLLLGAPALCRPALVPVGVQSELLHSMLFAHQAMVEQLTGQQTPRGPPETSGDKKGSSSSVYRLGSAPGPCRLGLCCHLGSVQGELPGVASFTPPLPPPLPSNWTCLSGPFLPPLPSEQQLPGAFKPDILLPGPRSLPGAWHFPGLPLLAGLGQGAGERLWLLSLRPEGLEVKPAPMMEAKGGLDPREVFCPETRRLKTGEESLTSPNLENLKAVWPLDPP
# Outline: as §1
# ETS2 = molecular target: T8, ETS2 (Homo sapiens, UniProt P15036 1-469); conditions: protein: recombinant; tags: N-terminal GST; dsDNA, one strand shown
# T8 sequence: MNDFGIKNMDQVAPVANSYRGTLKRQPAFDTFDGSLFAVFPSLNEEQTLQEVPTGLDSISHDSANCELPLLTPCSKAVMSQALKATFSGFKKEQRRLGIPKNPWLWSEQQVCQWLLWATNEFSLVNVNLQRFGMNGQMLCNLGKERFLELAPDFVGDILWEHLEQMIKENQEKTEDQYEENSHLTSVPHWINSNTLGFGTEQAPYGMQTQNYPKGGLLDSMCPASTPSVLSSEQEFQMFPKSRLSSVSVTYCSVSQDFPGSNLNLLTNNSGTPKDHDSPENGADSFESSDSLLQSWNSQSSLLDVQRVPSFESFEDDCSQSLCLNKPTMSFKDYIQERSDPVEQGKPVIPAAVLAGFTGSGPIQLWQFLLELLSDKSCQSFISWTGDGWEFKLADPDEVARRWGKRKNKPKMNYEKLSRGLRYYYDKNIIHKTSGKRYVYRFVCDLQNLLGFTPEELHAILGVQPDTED
# Outline: as §1
# SPDEF = molecular target: T9, SPDEF (Homo sapiens, UniProt O95238 1-335); conditions: protein: recombinant; tags: N-terminal GST; dsDNA, one strand shown
# T9 sequence: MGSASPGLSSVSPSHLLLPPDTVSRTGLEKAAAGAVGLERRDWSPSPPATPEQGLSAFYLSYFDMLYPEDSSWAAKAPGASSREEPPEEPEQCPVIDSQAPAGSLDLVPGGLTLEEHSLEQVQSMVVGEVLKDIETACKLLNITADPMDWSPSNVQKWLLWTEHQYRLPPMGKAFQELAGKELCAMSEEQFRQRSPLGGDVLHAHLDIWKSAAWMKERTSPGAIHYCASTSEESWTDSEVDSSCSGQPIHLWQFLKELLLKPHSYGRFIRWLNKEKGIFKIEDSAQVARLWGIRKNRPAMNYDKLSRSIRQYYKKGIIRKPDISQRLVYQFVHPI
# Outline: as §1
# ETV7 = molecular target: T10, ETV7 (Homo sapiens, UniProt Q9Y603 1-341); conditions: protein: recombinant; tags: N-terminal GST; dsDNA, one strand shown
# T10 sequence: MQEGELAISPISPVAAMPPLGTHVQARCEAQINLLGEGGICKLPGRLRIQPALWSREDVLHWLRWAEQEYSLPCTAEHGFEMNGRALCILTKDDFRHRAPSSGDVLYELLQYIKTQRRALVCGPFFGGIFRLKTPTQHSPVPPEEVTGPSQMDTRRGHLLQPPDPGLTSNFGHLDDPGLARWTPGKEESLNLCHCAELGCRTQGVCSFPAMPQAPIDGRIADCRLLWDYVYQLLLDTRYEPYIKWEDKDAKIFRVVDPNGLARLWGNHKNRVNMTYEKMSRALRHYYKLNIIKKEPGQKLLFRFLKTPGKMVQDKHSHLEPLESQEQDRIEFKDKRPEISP
# Outline: as §1
# ELF5 = molecular target: T11, ELF5 (Homo sapiens, UniProt Q9UKW6-2 1-255); conditions: protein: recombinant; tags: N-terminal GST; dsDNA, one strand shown
# T11 sequence: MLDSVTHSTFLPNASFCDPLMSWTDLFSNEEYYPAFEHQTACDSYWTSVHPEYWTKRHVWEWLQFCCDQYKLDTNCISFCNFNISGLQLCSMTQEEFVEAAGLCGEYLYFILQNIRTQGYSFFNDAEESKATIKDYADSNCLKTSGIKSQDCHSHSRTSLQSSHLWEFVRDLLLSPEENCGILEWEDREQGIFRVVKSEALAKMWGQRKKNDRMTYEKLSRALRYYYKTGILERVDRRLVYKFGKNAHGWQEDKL
# Outline: as §1
# ETV3 = molecular target: T12, ETV3 (Homo sapiens, UniProt P41162-2 1-143); conditions: protein: recombinant; tags: N-terminal GST; dsDNA, one strand shown
# T12 sequence: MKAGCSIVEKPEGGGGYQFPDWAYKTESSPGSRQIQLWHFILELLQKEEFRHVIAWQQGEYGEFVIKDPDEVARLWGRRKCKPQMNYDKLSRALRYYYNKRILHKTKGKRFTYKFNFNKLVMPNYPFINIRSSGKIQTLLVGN
# Outline: as §1
# ETV6 = ETV6 (Homo sapiens, UniProt P41212 1-452); conditions: protein: recombinant; tags: N-terminal GST; dsDNA, one strand shown
# Outline: as §1
# Chain of CRX (O43186 whole entry): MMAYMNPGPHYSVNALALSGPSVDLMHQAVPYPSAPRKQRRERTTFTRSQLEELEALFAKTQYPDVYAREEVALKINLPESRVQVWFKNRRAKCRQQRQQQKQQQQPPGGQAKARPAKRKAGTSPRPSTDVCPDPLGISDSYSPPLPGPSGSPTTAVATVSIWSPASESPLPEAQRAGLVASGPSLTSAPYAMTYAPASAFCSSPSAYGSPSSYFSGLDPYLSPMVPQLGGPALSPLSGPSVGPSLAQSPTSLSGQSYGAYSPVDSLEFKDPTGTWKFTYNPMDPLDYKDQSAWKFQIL
# Chain of HSF1 (Q00613 whole entry): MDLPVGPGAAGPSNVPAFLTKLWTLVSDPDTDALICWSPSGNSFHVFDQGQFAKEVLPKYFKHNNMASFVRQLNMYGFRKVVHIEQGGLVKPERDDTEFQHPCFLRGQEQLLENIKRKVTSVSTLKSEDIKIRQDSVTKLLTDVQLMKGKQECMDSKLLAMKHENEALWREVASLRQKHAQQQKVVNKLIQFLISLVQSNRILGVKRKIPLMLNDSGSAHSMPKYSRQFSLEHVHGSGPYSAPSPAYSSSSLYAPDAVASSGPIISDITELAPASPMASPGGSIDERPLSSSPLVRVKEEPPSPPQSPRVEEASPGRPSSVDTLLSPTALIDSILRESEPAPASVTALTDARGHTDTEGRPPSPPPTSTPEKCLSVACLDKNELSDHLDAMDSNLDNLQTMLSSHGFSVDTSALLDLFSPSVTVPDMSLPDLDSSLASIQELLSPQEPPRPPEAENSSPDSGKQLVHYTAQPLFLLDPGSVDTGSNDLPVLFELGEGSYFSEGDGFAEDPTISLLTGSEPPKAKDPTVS
# Chain of ELF4 (Q99607 whole entry): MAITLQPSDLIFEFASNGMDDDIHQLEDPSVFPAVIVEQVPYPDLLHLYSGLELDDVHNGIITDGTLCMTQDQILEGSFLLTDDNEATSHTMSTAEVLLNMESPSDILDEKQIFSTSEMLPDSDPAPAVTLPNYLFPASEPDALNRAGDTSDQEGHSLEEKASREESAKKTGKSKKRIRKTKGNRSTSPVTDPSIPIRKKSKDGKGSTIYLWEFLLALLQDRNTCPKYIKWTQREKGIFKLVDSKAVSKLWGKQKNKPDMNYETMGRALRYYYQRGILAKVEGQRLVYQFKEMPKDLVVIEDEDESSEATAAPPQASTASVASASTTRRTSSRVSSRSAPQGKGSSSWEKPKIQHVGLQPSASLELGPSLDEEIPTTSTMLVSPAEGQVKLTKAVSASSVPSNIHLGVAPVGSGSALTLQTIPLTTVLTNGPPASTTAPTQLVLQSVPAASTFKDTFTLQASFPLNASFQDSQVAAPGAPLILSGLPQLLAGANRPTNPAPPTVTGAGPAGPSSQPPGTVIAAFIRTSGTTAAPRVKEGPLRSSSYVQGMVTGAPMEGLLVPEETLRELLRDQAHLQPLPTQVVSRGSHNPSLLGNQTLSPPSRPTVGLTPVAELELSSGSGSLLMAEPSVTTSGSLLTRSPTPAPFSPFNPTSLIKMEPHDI
# Chain of ETV1 (P50549 whole entry): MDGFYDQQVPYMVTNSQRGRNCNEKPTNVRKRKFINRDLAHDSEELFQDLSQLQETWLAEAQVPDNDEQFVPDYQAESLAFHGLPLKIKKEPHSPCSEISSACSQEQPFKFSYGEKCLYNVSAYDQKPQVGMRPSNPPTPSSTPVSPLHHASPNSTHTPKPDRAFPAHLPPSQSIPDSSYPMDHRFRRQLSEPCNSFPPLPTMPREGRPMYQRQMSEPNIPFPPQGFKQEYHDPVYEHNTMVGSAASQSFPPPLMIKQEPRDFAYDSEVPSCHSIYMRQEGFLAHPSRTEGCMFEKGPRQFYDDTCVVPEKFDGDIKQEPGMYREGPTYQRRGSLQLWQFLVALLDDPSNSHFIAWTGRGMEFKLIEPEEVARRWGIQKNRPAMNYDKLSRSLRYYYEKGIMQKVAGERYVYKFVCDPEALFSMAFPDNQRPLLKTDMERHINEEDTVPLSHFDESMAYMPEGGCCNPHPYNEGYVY
# Chain of ETV5 (P41161 whole entry): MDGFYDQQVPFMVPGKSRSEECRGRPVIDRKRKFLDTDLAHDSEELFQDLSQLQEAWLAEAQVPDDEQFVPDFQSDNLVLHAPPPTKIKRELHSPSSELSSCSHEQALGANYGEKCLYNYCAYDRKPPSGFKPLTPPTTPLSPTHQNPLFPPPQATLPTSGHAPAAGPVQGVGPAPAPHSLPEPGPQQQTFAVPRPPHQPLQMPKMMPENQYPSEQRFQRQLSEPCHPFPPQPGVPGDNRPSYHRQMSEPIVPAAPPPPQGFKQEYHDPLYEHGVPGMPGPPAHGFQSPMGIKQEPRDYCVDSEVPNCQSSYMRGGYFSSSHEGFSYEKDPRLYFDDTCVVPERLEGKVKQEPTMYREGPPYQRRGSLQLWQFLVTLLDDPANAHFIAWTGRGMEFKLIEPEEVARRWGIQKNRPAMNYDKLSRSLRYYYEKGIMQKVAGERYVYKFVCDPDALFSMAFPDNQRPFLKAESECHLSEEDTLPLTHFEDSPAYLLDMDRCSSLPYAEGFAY
# Chain of ETV6 (P41212 whole entry): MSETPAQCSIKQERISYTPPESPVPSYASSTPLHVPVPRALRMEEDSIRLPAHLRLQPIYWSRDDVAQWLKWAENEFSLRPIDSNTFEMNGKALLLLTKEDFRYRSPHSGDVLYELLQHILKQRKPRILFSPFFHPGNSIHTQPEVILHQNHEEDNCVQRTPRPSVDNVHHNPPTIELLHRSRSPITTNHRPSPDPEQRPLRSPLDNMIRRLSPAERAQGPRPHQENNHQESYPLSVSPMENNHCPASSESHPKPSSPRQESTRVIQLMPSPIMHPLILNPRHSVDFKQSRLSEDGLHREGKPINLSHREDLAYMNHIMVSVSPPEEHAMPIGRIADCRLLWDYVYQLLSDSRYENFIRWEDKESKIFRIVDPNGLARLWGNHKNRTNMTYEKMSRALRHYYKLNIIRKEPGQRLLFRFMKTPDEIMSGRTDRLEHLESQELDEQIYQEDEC
sequence,measurement,setting,value
TTATTT,binding signal,FEV,"1.41 fold enrichment (6-mer frequency, TF over GST control)"
same,binding signal,ETV5,"1.47 fold enrichment (6-mer frequency, TF over GST control)"
same,binding signal,HSF1,"1.64 fold enrichment (6-mer frequency, TF over GST control)"
same,binding signal,SPIC,"1.48 fold enrichment (6-mer frequency, TF over GST control)"
same,binding signal,ELF4,"1.32 fold enrichment (6-mer frequency, TF over GST control)"
same,binding signal,ELK4,"1.43 fold enrichment (6-mer frequency, TF over GST control)"
same,binding signal,ETV2,"1.26 fold enrichment (6-mer frequency, TF over GST control)"
same,binding signal,ELF3,"1.55 fold enrichment (6-mer frequency, TF over GST control)"
same,binding signal,CRX,"2.43 fold enrichment (6-mer frequency, TF over GST control)"
same,binding signal,ETV1,"1.52 fold enrichment (6-mer frequency, TF over GST control)"
same,binding signal,ERF,"1.26 fold enrichment (6-mer frequency, TF over GST control)"
same,binding signal,ETV3L,"1.38 fold enrichment (6-mer frequency, TF over GST control)"
same,binding signal,ETS2,"1.41 fold enrichment (6-mer frequency, TF over GST control)"
same,binding signal,SPDEF,"1.19 fold enrichment (6-mer frequency, TF over GST control)"
same,binding signal,ETV7,"1.46 fold enrichment (6-mer frequency, TF over GST control)"
same,binding signal,ELF5,"1.43 fold enrichment (6-mer frequency, TF over GST control)"
same,binding signal,ETV3,"1.41 fold enrichment (6-mer frequency, TF over GST control)"
same,binding signal,ETV6,"1.4 fold enrichment (6-mer frequency, TF over GST control)"

# — article PMC7862700, “An all-to-all approach to the identification of sequence-specific readers for epigenetic DNA modifications on cytosine”
